In PubChem BioAssay AID1376 (SRMLSC, 2008):
Screen size: about 220,000 compounds; about 530 (0.24%) were called active. Rule as the data show it: active = inhibition above about 13%; inconclusive = no clear call, values can overlap the other calls; inactive = below that. This excerpt belongs to a sample that is enriched for actives. Entries with a potency or affinity are not part of this list.

These compounds were tested against Bifunctional protein GlmU (Mycobacterium tuberculosis (strain ATCC 25618 / H37Rv)) (UniProt P9WMN3) (assay: inhibition of mycobacterial GlmU enzyme – biochemical, glucosamine-1-phosphate acetyltransferase (AID 1376;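 also: 0% = complete reaction with vehicle and 100% = reaction without substrate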)). Settings: M. tuberculosis GlmU acetyltransferase enzyme assay; hits give high values;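 tested at 30 µM in the primary screen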.
Chain of Bifunctional protein GlmU (Mycobacterium tuberculosis (strain ATCC 25618 / H37Rv)) (P9WMN3 whole entry, looked up): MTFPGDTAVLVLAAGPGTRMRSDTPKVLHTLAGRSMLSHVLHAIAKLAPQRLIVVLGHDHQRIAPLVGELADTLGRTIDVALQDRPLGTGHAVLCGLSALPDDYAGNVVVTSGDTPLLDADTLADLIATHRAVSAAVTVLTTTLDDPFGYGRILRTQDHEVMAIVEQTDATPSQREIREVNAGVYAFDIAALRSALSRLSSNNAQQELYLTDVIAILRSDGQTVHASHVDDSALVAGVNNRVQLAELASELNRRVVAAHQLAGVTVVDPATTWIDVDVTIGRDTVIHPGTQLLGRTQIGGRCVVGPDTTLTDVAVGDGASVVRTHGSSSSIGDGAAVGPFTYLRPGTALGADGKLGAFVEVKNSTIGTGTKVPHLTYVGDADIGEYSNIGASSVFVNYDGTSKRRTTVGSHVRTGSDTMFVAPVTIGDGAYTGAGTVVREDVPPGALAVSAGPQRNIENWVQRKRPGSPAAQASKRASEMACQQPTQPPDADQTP
`O=C(CSc1nc2ccccc2[nH]1)Nc1ccc(F)cc1` was tested, and the inhibition was -1.92% (inactive).
`Nc1nc(=S)c2ncn(C3CCCC3)c2[nH]1` was tested, and the inhibition was 7.24% (inactive).
For `CCn1ncc2c(OCc3ccc(C#N)cc3)cc(C)nc21`, the inhibition was 13% (active).
`CN(NC(=O)Nc1ccccc1)c1cnn(C)c(=O)c1Cl` was tested, and the inhibition was 4.46% (inactive).
For `CC1Cc2ccccc2N1C(=O)C1CCCN(S(=O)(=O)c2cccc3cccnc23)C1` (configuration not stated), the inhibition was -0.65% (inactive).
`Cc1ccccc1CN1[C@@H](Cc2ccccc2)COCCS1(=O)=O` was tested, and the inhibition was -3.47% (inactive).
In the case of `Cc1cc(/C=C2\C(=O)NC(=O)N(Cc3ccco3)C2=O)c(C)n1-c1ccc(C(=O)O)cc1`, the inhibition is reported as 9.99% (inactive).
In the case of `C=CCn1c(C(CC(C)C)CC(C)O)n[nH]c1=S` (configuration not stated), the inhibition is reported as -0.56% (inactive).
`CCN(CC)CCN(Cc1cc2cc3c(cc2[nH]c1=O)OCCO3)C(=O)NC1CCCCC1` was tested, and the inhibition was 4.4% (inactive).
With `COC(=O)c1ccccc1NC(=O)CSc1nnc(-c2cccnc2)n1C` the inhibition was 3.07% (inactive).
With `O=C1c2ccccc2S(=O)(=O)c2cc(C(=O)N3CCN(c4ccccc4)CC3)ccc21` the inhibition was -0.95% (inactive).
In the case of `O=C(O)C(Cc1ccccc1)N1C(=O)/C(=C/c2cccc3ccccc23)SC1=S` (configuration not stated), the inhibition is reported as 3.53% (inactive).
`O=C(/C=C/NNC(=O)c1ccccc1)c1ccc(Br)cc1` was tested, and the inhibition was -1.06% (inactive).
For `Cc1ccc(-c2nc(C)sc2CC(=O)Nc2nnc(C)s2)cc1`, the inhibition was -1.22% (inactive).
`O=C(CN1CCC(NC(=O)Cc2ccccc2)CC1)Nc1cccc2ccccc12` was tested, and the inhibition was 4.11% (inactive).
`Cc1cc(C)n(-c2nc(C)nc(N)n2)n1` was tested, and the inhibition was -5.19% (inactive).
In the case of `CCc1ccc(OCC(=O)c2c(O)c3ccccc3oc2=O)cc1`, the inhibition is reported as -0.96% (inactive).
With `CC(C)CCN(CCC(C)C)C(=O)Cc1c(O)c2ccccc2[nH]c1=O` the inhibition was -2.47% (inactive).
For `O=C(CN1CCN(c2ccc(Cl)cc2)CC1)NCc1ccccc1`, the inhibition was 1.83% (inactive).
In the case of `CCOC(=O)C1CCN(C(=O)Nc2ccc3nc(-c4ccco4)c(-c4ccco4)nc3c2)CC1`, the inhibition is reported as 11.1% (inactive).
`Nc1ccc(Cc2ccc(N)c(O)c2)cc1O` was tested, and the inhibition was 13.4% (active).
With `CCOc1ccc(NC(=O)Nc2cc(C(C)C)ccc2C)cc1` the inhibition was 14.6% (active).
With `Cc1ccc(NC(=O)Cn2sc3nc(C)cc(C)c3c2=O)c(Cl)c1` the inhibition was 2.26% (inactive).
For `CC(OC(=O)c1cccs1)C(=O)NCc1cccs1` (configuration not stated), the inhibition was -4.58% (inactive).
With `C=CCNC(=O)C1CC1(c1ccccc1)c1ccccc1` (configuration not stated) the inhibition was 4.25% (inactive).
`O=C(Cn1cnc2c(nnn2Cc2ccc(F)cc2)c1=O)N1CCCc2ccccc21` was tested, and the inhibition was -5.31% (inactive).
`COc1ccc(/C=N/NC(=O)CN(CCc2ccccc2)S(=O)(=O)c2ccc(NC(C)=O)cc2)cc1OC` was tested, and the inhibition was 1.25% (inactive).
With `COc1cccc(-c2cc(-c3cccnc3)nc(N)c2C#N)c1` the inhibition was 2.15% (inactive).
With `O=[N+]([O-])c1cccc(-c2csc(CS(=O)(=O)Cc3ccco3)n2)c1` the inhibition was 1.82% (inactive).
For `CC(=O)Nc1ccc(S(=O)(=O)Nc2nc3ccc(C)cc3s2)cc1`, the inhibition was 13.2% (active).
`O=C(CN1CCN(Cc2ccccc2)CC1)N/N=C/c1cccnc1` was tested, and the inhibition was 1.02% (inactive).
For `COc1ccc(CC(=O)N/N=C/c2ccc(-c3cccc(C(=O)O)c3)o2)cc1OC`, the inhibition was 9.43% (inactive).
For `Cc1cc(C)n(-c2ccc(Oc3ccccc3)c(S(=O)(=O)O)c2)n1`, the inhibition was 12.6% (inactive).
With `C/C=C(/C)C(=O)Nc1cccc(C2=NOC3(C2)C[C@H](C(N)=O)N(C(=O)COc2ccc(Cl)cc2)C3)c1` (some centres not stated) the inhibition was -3.89% (inactive).
`CCC(Oc1ccccc1)C(=O)NCc1ccc(S(N)(=O)=O)cc1` (configuration not stated) was tested, and the inhibition was 1.79% (inactive).
In the case of `CCN1CCN(C(=O)NCc2ccccc2)CC1`, the inhibition is reported as -0.69% (inactive).
With `CCc1cc2c(SCC(=O)C(C#N)=C3N(C)c4ccccc4N3C)ncnc2s1` the inhibition was 15% (active).
In the case of `CC(=O)c1ccc(S(=O)(=O)N2CCNCC2)cc1`, the inhibition is reported as 1.28% (inactive).
With `COc1ccc(C(=O)Cn2c(=N)n(C)c3ccccc32)cc1` the inhibition was -4.4% (inactive).
`OCC1(CCc2ccccc2)CCN(Cc2c(F)ccc(F)c2F)CC1` was tested, and the inhibition was 3.84% (inactive).
In the case of `CCCCNC(=O)Nc1nc2ccccc2s1`, the inhibition is reported as 5.87% (inactive).
In the case of `O=C1CN=C(c2ccc(Cl)cc2)c2oc3ccccc3c2N1`, the inhibition is reported as 2.87% (inactive).
For `c1cc2nncn2nc1N1CCCC1`, the inhibition was -1.89% (inactive).
In the case of `C/C(=N\N=C1\NC(=O)C(Cc2ccccc2)S1)c1ccccc1` (configuration not stated), the inhibition is reported as 2.56% (inactive).
`CCC(=O)Nc1sc(C(=O)Nc2ccccc2OC)c(C)c1C(=O)OC` was tested, and the inhibition was 7.34% (inactive).
For `NC(=O)c1ccccc1NC(=O)Nc1cccc2ccccc12`, the inhibition was -1.2% (inactive).
`Cc1cc(=O)n2[nH]c(=O)c(N=Nc3ccccc3)c2[nH]1` was tested, and the inhibition was 4.01% (inactive).
In the case of `CN1CCN(C(c2cccnc2)c2ccc3cccnc3c2O)CC1` (configuration not stated), the inhibition is reported as -1.35% (inactive).
`CCOc1ccc(/C=C(/NC(=O)c2ccc(Cl)cc2)C(=O)O)cc1OCC` was tested, and the inhibition was -0.87% (inactive).
`Cc1sc(NC(=O)c2ccco2)nc1-c1ccc2c(c1)CC(C)N2C(=O)C1CC1` (configuration not stated) was tested, and the inhibition was 3.65% (inactive).
For `CCOC(=O)C1(C)C=C(Nc2ccc(C)cc2)C(=O)N1c1ccc(C)cc1` (configuration not stated), the inhibition was -2.18% (inactive).
`COc1ccccc1CNC(=O)CCS(=O)(=O)c1ccc2c(c1)CCCN2C(C)=O` was tested, and the inhibition was 15.2% (active).
For `CCOC(=O)C(NC(C)=O)(OCc1ccccc1)C(F)(F)F` (configuration not stated), the inhibition was 1.91% (inactive).
For `COc1ccc(/C=N/NC(=O)c2ccccc2O)cc1Cn1cc([N+](=O)[O-])cn1`, the inhibition was -1.22% (inactive).
In the case of `O=C1/C(=C\c2ccc(Br)o2)Cc2ccccc21`, the inhibition is reported as 8.39% (inactive).
In the case of `Cc1c(Cl)c([N+](=O)[O-])nn1CCCC(=O)Nc1c(Cl)cccc1Cl`, the inhibition is reported as 13.8% (active).
With `COC(=O)c1ccccc1NC(=O)CCS(=O)(=O)c1ccc(Br)s1` the inhibition was 6.53% (inactive).
`FC(F)(F)c1ccccc1NC(=S)N/N=C1\CC2CC=CC12` (configuration not stated) was tested, and the inhibition was -4.32% (inactive).
In the case of `CCc1ccc(N(CC(=O)NCc2ccc(F)cc2)C(=O)c2csnn2)cc1`, the inhibition is reported as 1.98% (inactive).
`C/C(=N/NS(=O)(=O)c1ccc(C)cc1)[C@H]1C[C@@H]1c1ccccc1` was tested, and the inhibition was 1.42% (inactive).
In the case of `CC(=O)Nc1ccc(S(=O)(=O)N(C)c2ccccc2)cc1`, the inhibition is reported as -1.32% (inactive).
`CCN(CC)c1ccc(/C=N/N2CCN(Cc3ccccc3Cl)CC2)c(O)c1` was tested, and the inhibition was 14.1% (active).
`COc1ccc(-c2noc3c2-c2nc(-c4ccc(C)cc4)sc2CC3)cc1` was tested, and the inhibition was 6.62% (inactive).
With `CN(C)c1cc(Nc2ccc(O)cc2)c([N+](=O)[O-])c2nonc12` the inhibition was 0.57% (inactive).
`CCO/C(C)=C1/SC(=S)NC1=O` was tested, and the inhibition was -6.59% (inactive).
With `Fc1ccc(OCc2nn3cnnc3s2)cc1` the inhibition was 18.4% (active).
With `O=C(O)c1ccc(NS(=O)(=O)c2ccc3c(c2)C2C=CCC2C(c2ccccc2F)N3)cc1` (configuration not stated) the inhibition was 25.9% (inactive).
In the case of `Cn1c(=O)c2c(nc(SCC(=O)NC34CC5CC(CC(C5)C3)C4)n2C)n(C)c1=O`, the inhibition is reported as -0.07% (inactive).
For `Cc1cc(NC(=O)c2cc(-c3ccc(C)s3)nc3ccccc23)no1`, the inhibition was 2.43% (inactive).
`CN1CCN(C(=S)NC(=O)c2ccc(C(C)(C)C)cc2)CC1` was tested, and the inhibition was 0.68% (inactive).
For `CC1(C)NC(=O)N(CCOCCOc2c(Cl)cc(Cl)cc2Cl)C1=O`, the inhibition was 2.47% (inactive).
`COc1ccccc1/C=N/NC(=O)C(=O)NCc1cccnc1` was tested, and the inhibition was 3.16% (inactive).
For `CC(=O)CSc1ccc(-c2nc3cc(C)c(C)cc3[nH]2)cn1`, the inhibition was 8.32% (inactive).
In the case of `CCOc1cccc(NC(=O)/C(C#N)=C/c2cccnc2)c1`, the inhibition is reported as 13.3% (active).
In the case of `Cc1ccc(N=Nc2c(=O)[nH]n3c(=O)cc(C)[nH]c23)cc1`, the inhibition is reported as 9.14% (inactive).
`COc1ccc(-c2c(-c3ccc(OCC(=O)NN)cc3O)n[nH]c2C(F)(F)F)cc1` was tested, and the inhibition was 13.2% (active).
With `CCn1c2ccc(Cl)cc2c2nc3ccccc3nc21` the inhibition was 2.14% (inactive).
For `Cc1ccc(O)c(CCc2ccccc2)n1`, the inhibition was -3.57% (inactive).
`O=C(NC12CC3CC(CC(C3)C1)C2)c1cncc(O)c1` was tested, and the inhibition was 14.9% (active).
With `COc1ccc([N+](=O)[O-])c(S(=O)(=O)c2ccc(Cl)cc2)n1` the inhibition was 13.8% (active).
With `O=C(CSc1nc2ccccc2n1CCc1ccccc1)NC1CC1` the inhibition was 0.08% (inactive).
With `Cc1cnc(C)c(N2CCC(C(=O)NCc3ccco3)CC2)n1` the inhibition was -3.63% (inactive).
With `O=C1NC(=O)N(c2ccc(Cl)cc2)C(=O)/C1=C\c1ccc(Sc2nc3ccccc3[nH]2)o1` the inhibition was 12.5% (inactive).
`CN1C(=O)NC(=O)/C(=C/c2ccc(C(=O)O)cc2)C1=O` was tested, and the inhibition was 2.77% (inactive).
With `Cc1nn(C(=O)Cn2ccc([N+](=O)[O-])n2)c(C)c1Br` the inhibition was 17.6% (active).
With `CC1=NOC(=O)/C1=C\c1ccc(-c2ccc(Cl)c(C(=O)O)c2)o1` the inhibition was 19.4% (inactive).
`COC(=O)C(O)(NC(=O)OCc1ccccc1)C(F)(F)F` (configuration not stated) was tested, and the inhibition was 13.5% (active).
`CCc1nc(N2CCN(S(C)(=O)=O)CC2)c2c3c(sc2n1)CCCC3` was tested, and the inhibition was -2.08% (inactive).
In the case of `O=C1NC(=Nc2ccccc2)S/C1=C\C=C\c1ccco1`, the inhibition is reported as 14.8% (active).
In the case of `CCC(C)(C)n1nnnc1CN1CCC(n2c(C)nc3cc(C(F)(F)F)ccc32)CC1`, the inhibition is reported as 2.13% (inactive).
In the case of `O=C(O)c1ccc2c(c1)N(Cc1ccccc1)C(=O)c1ccccc1S2`, the inhibition is reported as -0.29% (inactive).
For `Cc1ccccc1-n1c(SCC(=O)N2CCC(C(=O)O)CC2)nnc1-c1ccncc1`, the inhibition was 1.39% (inactive).
`CN(C(=O)COC(=O)c1n[nH]c2ccccc12)c1ccccc1` was tested, and the inhibition was -0.77% (inactive).
For `CCOC(=O)c1cc(-c2ccc(F)cc2)n(CC(=O)Nc2nccs2)c1C`, the inhibition was -5.76% (inactive).
For `O=C(c1cc2cc(Cl)cc(Cl)c2oc1=O)N1CCOCC1`, the inhibition was -1.07% (inactive).
With `Cn1c(CSCCOc2ccccc2)n[nH]c1=S` the inhibition was -1.84% (inactive).
With `Cc1ccc(-n2ncc(C(=O)NCc3ccc4c(c3)OCO4)c2NC(=O)c2ccco2)cc1C` the inhibition was 6.03% (inactive).
For `COc1ccccc1N1CCN(CCN2C(=O)CC(=C3c4ccccc4-c4ccccc43)C2=O)CC1`, the inhibition was 4.68% (inactive).
For `CCCC(=O)OCCNc1cc(Sc2nc3ccccc3[nH]2)c2nonc2c1[N+](=O)[O-]`, the inhibition was 9.67% (inactive).
For `CCCCN(CCCC)CCNC(=O)CNC(=O)c1cccs1`, the inhibition was 2.63% (inactive).
With `Cc1ccc(-n2c(-c3ccccc3)cc(/C=N/NC(=O)CC#N)c2-c2ccccc2)cc1` the inhibition was -1.01% (inactive).
`CSc1nccc(-c2c(-c3ccc(Cl)cc3)noc2C)n1` was tested, and the inhibition was 2.51% (inactive).
For `CCCCOc1nc2ccccc2nc1C(C#N)S(=O)(=O)c1ccccc1` (configuration not stated), the inhibition was 3.84% (inactive).
`CN1CCN(CC(=O)Nc2sc3c(c2C#N)CCC(C(C)(C)C)C3)CC1` (configuration not stated) was tested, and the inhibition was 2.19% (inactive).
In the case of `Cc1nc2cccc(C(=O)NC3CCCCC3)c2o1`, the inhibition is reported as 14.4% (active).
In the case of `COc1ccc(/C=N/N=C2/NC(=O)C(CC(=O)O)S2)cc1OS(=O)(=O)c1ccccc1` (configuration not stated), the inhibition is reported as 3.56% (inactive).
For `O=c1c2ccccc2nc(N2CCCC2)n1-c1ccccc1`, the inhibition was 13.9% (active).
